D3 antag: D3 dopamine receptor (human) antagonism; hit rate 2.5% among 360,000; AID 652054; D3R cells, DiscoveRx beta-arrestin luminescence, antagonist mode; hits give low values; max response, negative = inhibition, %; in the data active = max response below about -50%; inconclusive = no clear call, values can overlap the other calls; note: % is set by controls: 0 for no effect and ±100 for the full control effect
Target sequence (P35462 whole entry, looked up): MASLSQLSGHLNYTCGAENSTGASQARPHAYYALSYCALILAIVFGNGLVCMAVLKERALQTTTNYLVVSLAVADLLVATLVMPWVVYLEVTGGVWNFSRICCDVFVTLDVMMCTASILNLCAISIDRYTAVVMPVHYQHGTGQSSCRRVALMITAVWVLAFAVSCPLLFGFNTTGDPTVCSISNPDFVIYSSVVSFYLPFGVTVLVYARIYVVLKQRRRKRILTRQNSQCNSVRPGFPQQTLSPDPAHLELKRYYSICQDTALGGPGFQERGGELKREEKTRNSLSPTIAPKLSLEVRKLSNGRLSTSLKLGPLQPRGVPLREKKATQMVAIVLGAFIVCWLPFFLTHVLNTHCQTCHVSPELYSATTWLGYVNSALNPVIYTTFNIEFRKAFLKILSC
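Cells expressing the human receptor were seeded at 1500 cells/well, incubated overnight at 37 degrees C in 5% CO2, then exposed to library compounds with dopamine controls for 90 minutes at 37 degrees C before luminescent detection.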
PI5P4Ka inh: inhibitors of human PI5P4K alpha. hit rate 1.2% among 330,000. max response, %. PI5P4Kalpha enzyme, ADP-Glo luminescence, 60 min; hits give low values; active = max response of -50% or lower; inconclusive = between -30% and -50%; inactive = -30% or higher; note: value at the top dose of about 77 µM; % is set by controls: 0 for no effect and ±100 for the full control effect
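Enzyme plus substrate dispensed, test compounds pinned in, then ATP (5 microM final) added. After 60 min at RT, ADP-Glo reagent 1 for 45 min and reagent 2 for 30 min preceded luminescence imaging.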
DRD3 agonist: D3 dopamine receptor (human) agonism; D3R DiscoveRx beta-arrestin cells, luminescence, 90 min; hit rate 0.58% among 410,000; max activation, %; P35462; in the data active = max activation above about 30%; note: 0% is about no effect
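Cells at 1500/well, incubated overnight, then treated with pinned compounds (dopamine as control) for 90 min at 37 degrees C. DiscoveRx reagent added for 30 - 60 minutes at room temperature; luminescence read.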
LDHA inh: LDHA (human) enzyme inhibition. P00338. purified LDHA, NADH/diaphorase-resazurin fluorescence; hits give low values. activity change, % (values are at about 110 or 230 µM). hit rate 0.15% among 480,000; in the data active = activity change below about -30%; inconclusive = mostly about -25% to -30%;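 note: plate controls were DMSO wells for no effect and wells without enzyme for full effect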
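Remaining NADH was detected by diaphorase (0.133 mg/mL) converting 37 µM resazurin to fluorescent resorufin, read at 0 and 20 minutes. The preceding 5-minute room-temperature reaction used 2 nM LDHA, 0.2 mM sodium pyruvate and 0.06 mM NADH at pH 7.4.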
PI4K2A inh: PI4K2A (human) kinase inhibition | purified PI4K2A, ADP-Glo luminescence, 1 h; hits give low values | activity change, negative = inhibition, % at 76.9 µM | hit rate 0.13% among 420,000 | AID 1346378; in the data active = activity change below about -50%; inconclusive = mostly about -30% to -49%;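 note: -100% = wells without enzyme as full effect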
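PI4K2A activity was measured by ADP-Glo luminescence: enzyme (4 ug/mL stock) and phosphatidylinositol (1.2 mM stock) in Tris pH 7.5/MgCl2/EGTA/Triton X-100 buffer were reacted with ATP (300 microM stock) for one hour at ambient temperature.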
* = called active by the depositor; ? = inconclusive; · = not tested or not shown; ! = not active in a repeat. Sampled rows, rich in hits. Any-hit rate of the full collection: about 3.3%.

SMILES | D3 antag | PI5P4Ka inh | DRD3 agonist | LDHA inh | PI4K2A inh
COc1cc(NC(=O)CC2C(=O)N(c3cccc(C)c3)C(=O)N2Cc2ccco2)cc(OC)c1 (configuration not stated) | · | · | 62* | -2 | -3
O=C(N/N=C/c1ccco1)c1ccn[nH]1 | 0 | -8 | -3 | -1 | -76*
O=C1c2ccccc2C(=O)C1c1ccc(Br)cc1 | -4 | -1 | 88*! | -6 | -4
CCc1cc(C(=O)NNC(=S)NCC2CCCO2)cs1 (configuration not stated) | -53* | · | -2 | -4 | -7
COc1ccc(CN2CC(=O)N(c3ccc(C)c(C)c3)C2=S)cc1OC | 18 | -87* | 2 | -1 | -3
COc1cc(/C=N/NC(=O)CNc2cccc(C(F)(F)F)c2)ccc1OC(=O)c1ccc(F)cc1 | · | · | · | 1 | ·
CCC1(c2ccc(NC(=O)c3c(OC)cccc3OC)cc2)CCC(=O)NC1=O (configuration not stated) | · | · | · | 2 | ·
CC(=O)Nc1ccc(NC2=C/C(=N/S(=O)(=O)c3cccs3)c3ccccc3C2=O)cc1 | -66* | 1 | -18 | 42 | -11
CCOc1ccc(C(=O)/C=C/c2cccc(O)c2)cc1 | · | · | · | 8 | ·
CCC(C)Oc1ccc(/C=C/c2[nH]c(=O)[nH]c(=O)c2[N+](=O)[O-])cc1OC (configuration not stated) | -22 | -58* | -14 | -4 | -26
Cc1ccc(NC(=O)Cc2cccc(OC(F)F)c2)c(S(=O)(=O)N2CCOCC2)c1 | · | · | · | · | -1
Oc1ccc(C[C@H]2CN([C@@H](Cc3ccc(O)cc3)CN3CCC[C@@H]3CN3C(=S)NC[C@@H]3Cc3ccccc3)C(=S)N2CCc2ccccc2)cc1 | -53* | 0 | -19 | -7 | 2
NC(=O)COC(=O)c1cccc(S(=O)(=O)N2CCN(c3ccccc3)CC2)c1 | 0 | -2 | 0 | -10 | -3
COc1ccc(C(=O)Cn2cnc3c2c(=O)n(C)c(=O)n3C)cc1 | · | · | · | 0 | ·
O=C(CNc1cc(Cl)ccc1N1CCOCC1)Nc1ccc(F)cc1 | · | · | · | 1 | ·
COc1cccc(C2C(C(=O)c3cccs3)=C(O)C(=O)N2c2cc(C)on2)c1 (configuration not stated) | -55* | 0 | 10 | 8 | 5
O=S(=O)(Nc1cccc2ncccc12)c1cccs1 | -69* | 6 | -19 | 15 | -5
CC1(C)OC(=O)C=C[C@]2(C)[C@H]3CC[C@@]4(C)[C@H](c5ccoc5)OC(=O)[C@H]5O[C@]54[C@]3(C)C(=O)C[C@@H]12 | 13 | -8 | -3 | -2 | -1
COc1ccc(CN2CCN(c3ccccn3)CC2)c(OC)c1 | ? | -2 | 18 | 0 | 1
CCOc1nc2ccccc2nc1N1CCC(C(=O)NC2CCCC2)CC1 | · | · | · | -2 | ·
O=C(O)C/C(=C\c1cccc(NC(=O)c2ccccc2Cl)c1)c1nc2ccccc2s1 | -14 | ? | 2 | 1 | -13
Cc1ccc(C(=O)CN2CCN(c3ccccn3)CC2)c(C)c1 | 11 | -5 | 48* | -2 | 10
CC(Cc1ccc(O)c(O)c1)C(C)Cc1ccc(O)c(O)c1 (configuration not stated) | 12 | -82* | 17 | 16 | -3
Cc1cc(C(=O)Nc2ccccn2)c2ccccc2n1 | · | · | · | -11 | ·
N#Cc1ccc(CSc2nc(N)cc(N)n2)cc1 | -55* | 7 | -11 | -3 | 32
Cn1nccc1/C=C(/C#N)S(=O)(=O)c1ccccc1 | -56* | ? | 1 | 6 | 13
O=C(NCc1ccncc1)c1cc(-c2ccccn2)nc2ccccc12 | · | · | · | -3 | ·
Cc1cc(S(=O)(=O)c2ccc(Cl)cc2)nc(S(=O)(=O)c2ccc(Cl)cc2)c1C#N | -77* | -30 | -17 | -3 | -1
COC(=O)c1[nH]c2cc(OC)ccc2c1NC(=O)CCN1CCSCC1 | -70* | 1 | -2 | -3 | 0
O=C1N[C@H](Cc2ccccc2)CO1 | ? | -7 | -15 | -3 | -3
